Measured values: PubChem BioAssay AID602346 (Broad Institute, 2012)
The campaign covered roughly 340,000 compounds. About 1,200 (0.35%) were called active. This excerpt belongs to a sample that is enriched for actives. A number with no mark means an inactive call. Rule as the data show it: active = inhibition above about 50% (passing the limit was not always enough); inconclusive = no clear call, values can overlap the other calls; inactive = below about 31%.

Assay: blockers of Vif multimerization in cells – imaging, HEK293T, single point, primary screen (AID 602346)
Details: Vif self-association by quenched fluorescence, 24 h, at 7.49 µM, active compounds read high
Compound C#Cc1cc(N2CCN(C(=O)c3ccoc3)CC2)n2nc(-c3cccc(Cl)c3)cc2n1 has an inhibition of -5.39%.
COc1ccc(/C(C)=N/NC(=O)c2ccc3nc[nH]c3c2)cc1 showed an inhibition of 1.81%.
With COCC(=O)Nc1c(I)c(C(=O)NCC(O)CO)c(I)c(C(=O)N(C)CC(O)CO)c1I (stereo not drawn) the inhibition was -1.59%.
In the case of C#Cc1ccc(NC(=O)C2(C)CCN2C(=O)Cc2ccc(-c3ccccc3)cc2)cc1 (stereo not drawn), the inhibition was -14.6%.
O=C(NCCOc1ccccc1)N1[C@H]2CC[C@@H]1C=C(c1ccc(F)cc1OCc1ccccc1)C2 gave an inhibition of -2.23%.
Work on CC1(Cc2cccc(C#N)c2)C(=O)Nc2ccc(-c3cccc(C(F)(F)F)c3)cc21 (stereo not drawn) yielded an inhibition of -26.8%.
With Nc1ncnc2c1ncn2[C@@H]1O[C@H](C(=O)NCC(F)(F)F)[C@@H](O)[C@H]1O the inhibition was 96.8% (active).
In the case of CN(C)C(=O)c1cc(Br)ccc1Cl, the inhibition was 102% (active).
NCCCNC(=S)NCCCN(Cc1ccc(Cl)cc1)c1ccc(Br)cn1 gave an inhibition of -10.7%.
Work on Cc1cccc(CNC(=O)c2sc(=O)n(Cc3ccccc3C)c2C)c1 yielded an inhibition of -3.32%.
O=C(CCc1ccc(O)cc1)NN=Cc1cc(Br)ccc1O gave an inhibition of -6.15%.
In the case of CCOC(=O)c1ccccc1NC(=O)COC(=O)C(Cc1c[nH]c2ccccc12)NC(C)=O (stereo not drawn), the inhibition was 1.23%.
Work on CN(C)c1cccc(NC(=O)c2ccc(-c3ccc(F)c(F)c3)c3ccoc23)c1 yielded an inhibition of 3.47%.
For O=C(NCc1cccc(Cl)c1)C1CCN(c2nnc(N3CCCC3=O)s2)CC1, the inhibition was 3.92%.
Compound Cc1ccc(NC(=O)Cn2nnc(C(=O)NCc3ccco3)c2N)c(C)c1 has an inhibition of -2.06%.
Work on NS(=O)(=O)c1cccc(NC(=O)COC(=O)/C=C/c2ccco2)c1 yielded an inhibition of 40.9%.
Cc1cc(=O)[nH]c(SCC(=O)Nc2ccc(Br)cc2)n1 showed an inhibition of -3.77%.
With O=c1[nH]c2ccccc2n1C1CCN(CCOc2ccccc2)CC1 the inhibition was -4.07%.
Compound N#Cc1c(N)n(CCOC(=O)c2ccc(Cl)cc2)c2nc3ccccc3nc12 has an inhibition of -17.3%.
With COc1ccccc1N1CCN(Cc2ccc(OC)c3ccccc23)CC1 the inhibition was 112% (active).
In the case of CN(C)CCCn1c(N)c(C#N)c2nc(C#N)c(C#N)nc21, the inhibition was 52.6% (active).
Work on Cc1ccccc1Cn1c(C)c(C(=O)NCc2cccc(C(F)(F)F)c2)sc1=O yielded an inhibition of -7.14%.
For Cc1ccc(C(=O)N/C(=C\c2ccc(F)cc2)C(=O)NCCN2CCOCC2)cc1, the inhibition was 4.18%.
With CC(=O)c1ccc(Nc2nc(C(N)c3ccccc3)cs2)cc1 (stereo not drawn) the inhibition was -5.96%.
In the case of COc1ccc(CN2CCN(Cc3ccc(OC)c(OC)c3OC)CC2)cc1, the inhibition was -0.337%.
For CCOC(=O)c1ccc(N/C(=N/S(=O)(=O)c2ccccc2)c2ccccc2)cc1, the inhibition was -4.64%.
In the case of Cc1ccc(S(=O)(=O)N2C[C@H]3n4c(=O)ccc(=O)n4C[C@H](OC(=O)NC4CCCC4)[C@@]3(O)C2)cc1, the inhibition was -13.2%.
With CC1(C(=O)Nc2cccc3c2CCCC3)CCN1C(=O)CCc1ccc(Cl)cc1Cl (stereo not drawn) the inhibition was -0.855%.
